In PubChem BioAssay (EPA / NIEHS):
Calls of active or inactive are those of the source. How the source made its calls: active means hit-call score of the fitted dose curve at least 0.9, where 1 is the maximum; inactive means score below 0.9.

Experiments:
[1] = APR_HepG2_CellCycleArrest_1hr: Apredica 1-hour HepG2 Assay for Cell Cycle Arrest (AID 2282666); conditions: high-content imaging, actives raise or lower the signal
Method in brief: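 HepG2 cells exposed for 1 h to 0.39–200 uM compound (0.5% DMSO). Fixed, Hoechst-stained nuclei imaged by ArrayScan; DNA content quantified by Cell Cycle analysis; bidirectional fit against DMSO.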

[2] = APR_HepG2_CellLoss_1hr: Apredica 1-hour HepG2 Assay for Cell Loss (AID 2282668); conditions: high-content imaging;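 further: curves fitted both ways against DMSO so gain or loss of cells counts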
Method in brief: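 HepG2 cells were treated for 1 h with compound at 0.39–200 uM, in duplicate, in 0.5% DMSO. After formaldehyde fixation, Hoechst 33342-stained nuclei were imaged on an ArrayScan to count cells. Data were fitted bidirectionally versus DMSO.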

[3] = APR_HepG2_p53Act_1hr: Apredica 1-hour HepG2 Assay for p53 Activation (AID 2282671); conditions: high-content imaging, actives raise or lower the signal
Method in brief: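 HepG2 cells treated 1 h with compound at 0.39–200 uM (10 concentrations, duplicate) in 0.5% DMSO. Formaldehyde-fixed, permeabilised cells immunostained for p53 with Hoechst 33342; high-content imaging, bidirectional fit versus DMSO.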

[4] = APR_HepG2_MitoticArrest_1hr: Apredica 1-hour HepG2 Assay for Mitotic Arrest (AID 2282672); conditions: high-content imaging, actives raise or lower the signal
Method in brief: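 HepG2 cells exposed 1 hr to compounds at 0.39–200 uM (0.5% v/v DMSO final), then fixed in 3.7% formaldehyde and immunostained for phospho-histone H3 with Hoechst 33342. Mitotic arrest scored by automated fluorescence imaging, fitted bidirectionally versus DMSO.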

[5] = APR_HepG2_MitoMembPot_1hr: Apredica 1-hour HepG2 Assay for Mitochondrial Membrane Potential (AID 2282675); conditions: imaging, actives raise or lower the signal
Method in brief: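 HepG2 cells dosed 1 hour with 0.39–200 uM compound in duplicate, 0.5% DMSO final. MitoTracker Red CMXRos (250 nM, 30 min) loaded before formaldehyde fixation; fluorescence quantified by high-content imaging, bidirectional fitting versus DMSO.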

[6] = APR_HepG2_CellCycleArrest_24hr: Apredica 24-hour HepG2 Assay for Cell Cycle Arrest (AID 2282905); conditions: imaging, actives raise or lower the signal;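 further: cell cycle arrest scored as ratio of 2N to 4N nuclear DNA content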
Method in brief: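 HepG2, 24 hr dosing, 10-pt 0.39–200 uM in duplicate, 0.5% DMSO. Fixed 3.7% formaldehyde, permeabilized 0.5% Triton X-100, Hoechst 33342 2 ug/mL. Imaged 20x; nuclear DNA content quantified; bidirectional fit vs DMSO.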

[7] = APR_HepG2_StressKinase_1hr: Apredica 1-hour HepG2 Assay for Stress Kinase (AID 2282906); conditions: HepG2 stress kinase (phospho-c-Jun) imaging, actives raise or lower the signal
Method in brief: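 HepG2 cells dosed 0.39-200 uM (0.5% DMSO) for 1 h, then formaldehyde-fixed. Stress kinase read by phospho-c-Jun immunofluorescence using high-content imaging; bidirectional fit vs DMSO.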

[8] = APR_HepG2_CellLoss_24hr: Apredica 24-hour HepG2 Assay for Cell Loss (AID 2282908); conditions: high-content imaging;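 on AC50: fit in both directions so a hit may be cell loss or gain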
Method in brief: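 10-pt dose, 0.39–200 uM, n=2/plate; DMSO 0.5% v/v final as negative control. Fix 3.7% formaldehyde 30 min RT, permeabilize 0.5% Triton X-100, stain Hoechst 33342 2 ug/mL, image 20x. Nuclear count, bidirectional fit vs DMSO.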

[9] = APR_HepG2_MicrotubuleCSK_24hr: Apredica 24-hour HepG2 Assay for Microtubule CSK Stabilty (AID 2282909); conditions: HepG2 microtubule cytoskeleton imaging, actives raise or lower the signal
Method in brief: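 Human liver HepG2, 24 h dosing, 0.39–200 uM ×10 conc, dup, 0.5% DMSO. 3.7% formaldehyde fix, 0.5% Triton perm, anti-alpha-tubulin (1:200)/Cy5 secondary + Hoechst. HCS imaging, 6 fields/well; gain/loss fit vs DMSO.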

[10] = APR_HepG2_MitoticArrest_24hr: Apredica 24-hour HepG2 Assay for Mitotic Arrest (AID 2282910); conditions: high-content imaging, actives raise or lower the signal
Method in brief: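 HepG2 cells, 24 h exposure at 0.39-200 uM (10 concentrations, duplicate, 0.5% DMSO). Fixed, stained for phospho-histone H3 with Hoechst; imaged by high-content microscopy, bidirectional fit versus DMSO.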

[11] = APR_HepG2_MitoMembPot_24hr: Apredica 24-hour HepG2 Assay for Mitochondrial Membrane Potential (AID 2282911); conditions: imaging, actives raise or lower the signal
Method in brief: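 HepG2 cells exposed 24 h to 0.39–200 uM compounds in duplicate, 0.5% v/v DMSO final. MitoTracker Red CMXRos 250 nM loaded 30 min before formaldehyde fixation; high-content imaging at 20x, bidirectional fit versus DMSO.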

[12] = APR_HepG2_MitoMass_24hr: Apredica 24-hour HepG2 Assay for Mitochondrial Mass (AID 2282912); conditions: high-content imaging, actives raise or lower the signal
Method in brief: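 Mitochondrial mass is read as MitoTracker Red fluorescence intensity from automated imaging, with bidirectional curve fitting relative to DMSO. HepG2 cells received compound (0.39–200 uM, 0.5% DMSO final) for 24 hr and were dye-loaded (250 nM, 30 min) before formaldehyde fixation.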

[13] = APR_HepG2_p53Act_24hr: Apredica 24-hour HepG2 Assay for p53 Activation (AID 2282913); conditions: high-content imaging, actives raise or lower the signal;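 further: p53 protein immunofluorescence averaged per cell in HepG2 with Hoechst nuclei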
Method in brief: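 HepG2 cells exposed 24 h to compounds at 0.39–200 uM in duplicate, 0.5% v/v DMSO final; fixed, permeabilized, stained with anti-p53 antibody and Hoechst 33342; fluorescence imaging; bidirectional curve fit versus DMSO.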

[14] = APR_HepG2_CellCycleArrest_72hr: Apredica 72-hour HepG2 Assay for Cell Cycle Arrest (AID 2282914); conditions: high-content imaging, actives raise or lower the signal
Method in brief: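 HepG2 cells exposed 72 h in duplicate to 0.39–200 uM compound, 0.5% DMSO final. Formaldehyde-fixed, Hoechst 33342-stained nuclei imaged at 20x, six fields per well; DNA content per valid cell quantified by cell-cycle image analysis, bidirectional fit versus DMSO.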

[15] = APR_HepG2_CellLoss_72hr: Apredica 72-hour HepG2 Assay for Cell Loss (AID 2282915); conditions: high-content imaging
Method in brief: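 HepG2 cells exposed 72 h to compound at 0.39–200 uM (10 concentrations, duplicate) in 0.5% DMSO. Fixed with 3.7% formaldehyde and Hoechst 33342-stained. Imaged at 20x; nuclear count gives cell number, fitted bidirectionally versus DMSO.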

[16] = APR_HepG2_P-H2AX_1hr: Apredica 1-hour HepG2 Assay for H2AX Phosphorylation (AID 2282673); conditions: high-content imaging, actives raise or lower the signal
Method in brief: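 HepG2 dosed 1 hr at 0.39-200 uM (0.5% DMSO final), duplicate. Fixed in 3.7% formaldehyde, Triton permeabilized, immunostained for phospho-histone H2A.x (1:200) with Hoechst 33342; ArrayScan 20x imaging, bidirectional fit vs DMSO.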

[17] = APR_HepG2_NuclearSize_1hr: Apredica 1-hour HepG2 Assay for Nuclear Size (AID 2282670); conditions: high-content imaging, actives raise or lower the signal
Method in brief: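 HepG2 cells dosed 1 hr with 0.39–200 uM compound (0.5% DMSO), formaldehyde-fixed, Hoechst 33342-stained and imaged at 20x; nuclear diameter from nuclear stain, fitted bidirectionally against DMSO.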

[18] = APR_HepG2_NuclearSize_24hr: Apredica 24-hour HepG2 Assay for Nuclear Size (AID 2282907); conditions: high-content imaging, actives raise or lower the signal
Method in brief: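 HepG2, 24 hr dosing, 10-pt 0.39–200 uM, duplicates, 0.5% DMSO final; 3.7% formaldehyde fix, 0.5% Triton X-100; Hoechst 33342 nuclear stain; ArrayScan HCS, Cell Cycle analysis → nuclear size; bidirectional fit vs DMSO.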

[19] = APR_HepG2_MitoMass_1hr: Apredica 1-hour HepG2 Assay for Mitochondrial Mass (AID 2282674); conditions: high-content imaging, actives raise or lower the signal
Method in brief: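 HepG2 cells dosed 1 hr with 0.39-200 uM compound (0.5% DMSO), duplicate wells. Mitochondria stained with 250 nM MitoTracker Red CMXRos for 30 min before formaldehyde fixation, imaged at 20x by ArrayScan; bidirectional fit versus DMSO.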

Measured: AC50

CC(C1CC1)C(O)(Cn1cncn1)c1ccc(Cl)cc1 (centres undefined)
not listed: [16] | [17] | [18] | [19]
inactive: all other assays above

CCC(CC)Nc1c([N+](=O)[O-])cc(C)c(C)c1[N+](=O)[O-]
active: [11] 84.3 µM | [15] 108 µM
not listed: [6] | [17] | [18] | [19]
inactive: all other assays above

CCCOCC(=Nc1ccc(Cl)cc1C(F)(F)F)n1ccnc1
active: [15] 100 µM
not listed: [16] | [18] | [19]
inactive: all other assays above

COP(=O)(NC(C)=O)SC (centres undefined)
not listed: [5] | [6] | [16] | [17] | [19]
inactive: all other assays above

C=C(C)[C@H]1Cc2c(ccc3c2O[C@@H]2COc4cc(OC)c(OC)cc4[C@@H]2C3=O)O1
active: [8] 15.7 µM | [11] 0.295 µM | [14] 0.283 µM | [15] 12.8 µM
not listed: [3] | [5] | [6] | [13] | [18] | [19]
inactive: all other assays above

CCCCSP(=O)(SCCCC)SCCCC
active: [15] 87.3 µM
not listed: [6] | [16] | [17] | [18] | [19]
inactive: all other assays above

CCOP(=S)(OCC)SCCSCC
not listed: [5] | [6] | [16] | [18] | [19]
inactive: all other assays above

CNC(=O)ON=C(C)SC
not listed: [17] | [18]
inactive: all other assays above

CCOP(=O)(SC(C)CC)N1CCSC1=O (centres undefined)
not listed: [3] | [13] | [16] | [17] | [18]
inactive: all other assays above

CCCCN(CC)c1c([N+](=O)[O-])cc(C(F)(F)F)cc1[N+](=O)[O-]
active: [6] 99.3 µM | [11] 71.9 µM | [14] 108 µM | [15] 84.6 µM
not listed: [5] | [16] | [17] | [18]
inactive: all other assays above

CC(C)N(C(=O)SCC(Cl)=C(Cl)Cl)C(C)C
active: [8] 113 µM | [15] 110 µM
not listed: [16] | [18]
inactive: all other assays above

COc1cc(OC)nc(Sc2cccc(Cl)c2C(=O)O)n1
not listed: [6] | [16] | [19]
inactive: all other assays above

CCOC(=O)COc1cc(-c2nn(C)c(OC(F)F)c2Cl)c(F)cc1Cl
not listed: [5] | [16] | [18]
inactive: all other assays above

CNC(=O)Oc1cccc2c1OC(C)(C)O2
active: [8] 83.8 µM | [15] 86.6 µM
not listed: [5] | [6] | [16] | [17] | [18] | [19]
inactive: all other assays above

N#CSCSC#N
active: [8] 13.6 µM
not listed: [5] | [17] | [18]
inactive: all other assays above

COP(=O)(OC)C(O)C(Cl)(Cl)Cl (centres undefined)
active: [8] 76.8 µM | [9] 97.7 µM | [10] 103 µM | [14] 184 µM | [15] 100 µM
not listed: [6] | [16] | [17] | [18]
inactive: all other assays above

CCOP(=O)(OCC)Oc1cc(C)nc(C(C)C)n1
not listed: [5] | [6] | [16] | [17] | [19]
inactive: all other assays above
